Many of the other results were omitted from the sample, so hits are more common in it than they were.
VACV Venus inh = inhibitors of vaccinia virus (Venus reporter); Vaccinia virus Venus reporter expression, fluorescence; Potency, µM (titrated, usually from 36.5 µM), without a hit: top-dose activity change, negative = inhibition, actives largely listed as inhibitors; hit rate 0.46% among 330,000; calls by dose curve; tested in A549 cells; also: potency is read from the fitted curve at half-maximal effect; % is scaled to controls: 0 for no effect and ±100 for the full control effect; nearly all actives have a fitted effect of over 30% in size
VACV mCherry inh = vaccinia inhibition (mCherry reporter) | Vaccinia virus mCherry reporter infection, fluorescence | AID 720579 | hit rate 0.63% among 310,000 | Potency, µM (top dose mostly 36.5 µM), for inactives: at the highest dose activity change, negative = inhibition, usual class: inhibitors; calls by dose curve; tested in A549 cells; also: potency is read from the fitted curve at half-maximal effect; % is scaled to controls: 0 for no effect and ±100 for the full control effect; nearly all actives have a fitted effect of over 35% in size
MARV entry inh = inhibitors of Marburg virus binding or cell entry | Marburg virus pseudotyped entry inhibition, cell reporter | Potency, µM (series often up to 37.8 µM), without a hit: at the top dose activity change, negative = inhibition, hits mostly inhibitors | hit rate 1.8% among 300,000 | AID 540276; calls by dose curve; tested in HEK293 cells; also: potency is read from the fitted curve at half-maximal effect; % is scaled to controls: 0 for no effect and ±100 for the full control effect
CHX counter = affects cycloheximide protein synthesis inhibition readout, counter-screen. cell reporter, cycloheximide protein synthesis inhibition counterscreen. max response, %. hit rate 12% among 300,000; in the data active = max response mostly above about 13%, no sharp cut-off; inactive = mostly below about 14%; also: read at 38.3 µM for the half of the compounds with a filed dose; 0% is about no effect
Shiga inhibitor = Shiga toxin inhibition; Vero cells, Shiga toxin protein synthesis inhibition reporter; inhibition, % at 38.7 µM; hit rate 9.2% among 290,000; in the data active = inhibition mostly above about 28%, no sharp cut-off; inactive = mostly below about 43%; also: 0% is about no effect
LASV entry inh = inhibitors of Lassa virus binding or cell entry | Lassa virus pseudotype entry inhibition, cell reporter | Potency, µM (top dose mostly 37.9 µM), without a hit: at the top dose activity change, negative = inhibition, usual class: inhibitors | hit rate 1.2% among 300,000; calls by dose curve; tested in HEK293 cells; also: potency is read from the fitted curve at half-maximal effect; % is scaled to controls: 0 for no effect and ±100 for the full control effect; nearly all actives have a fitted effect of over 50% in size
Numbers without * were called inactive; [ ] = remark or other dose.

For Cc1cc(C)n2c(Nc3ccccc3)c(-c3ccccc3)nc2n1 the results were VACV Venus inh -4.8%, VACV mCherry inh -6.3%, MARV entry inh -11.3%[46.1 µM] and LASV entry inh -10.4%[46.1 µM].
C[C@H](NC(=O)CNC(=O)[C@@H](NC(=O)[C@H](Cc1ccccc1)NC(=O)CNC(=O)CNC(=O)[C@@H](N)Cc1ccccc1)[C@@H](C)O)C(=O)N[C@@H](CCCN=C(N)N)C(=O)N[C@@H](CCCCN)C(=O)N[C@@H](CO)C(=O)N[C@@H](C)C(=O)N[C@@H](CCCN=C(N)N)C(=O)N[C@H](CN)CCCCN was read as VACV Venus inh -5.4%[3.33 µM] and VACV mCherry inh -12.6%[3.33 µM].
`Cc1c(OCC(F)(F)F)ccnc1CSc1nc2ccccc2[nH]1` gave MARV entry inh inconclusive, CHX counter 53.5*, Shiga inhibitor 132.0* and LASV entry inh inconclusive.
`COc1ccc(C(=O)c2ccc(N3CCOCC3)cc2)c(OC)c1` gave VACV Venus inh -23.7%, VACV mCherry inh -30.0%, MARV entry inh inconclusive, CHX counter 14.1*, Shiga inhibitor 13.5 and LASV entry inh inconclusive.
For Cc1c(C(=O)OC2CCC(C)CC2)[nH]c2c1C(=O)CCC2 (stereo not given) the results were VACV Venus inh -12.6%, VACV mCherry inh -17.9%, MARV entry inh inconclusive, CHX counter 43.3*, Shiga inhibitor 76.1* and LASV entry inh inconclusive.
For CCOC(=O)C(Cc1ccc(O)cc1)Nc1nc2ccccc2o1 (stereo not given) the results were VACV Venus inh -13.8%, VACV mCherry inh inactive, MARV entry inh 14.8% and LASV entry inh inconclusive.
For COc1ccc(Cl)cc1-c1nc(-c2ccc(NC(=O)c3cccs3)cc2)no1 the results were VACV Venus inh -22.7%, VACV mCherry inh -22.2%, MARV entry inh inconclusive, CHX counter 85.2*, Shiga inhibitor 34.3* and LASV entry inh inconclusive.
Screening Cc1cc(C)n(-c2nc(NCCCN(C)C)c3c4c(sc3n2)COC(C)(C)C4)n1 returned VACV Venus inh inconclusive, VACV mCherry inh inconclusive, MARV entry inh inconclusive, CHX counter -1.7, Shiga inhibitor -7.3 and LASV entry inh -24.9%.
Cc1ccc(C(=O)Nc2cc3ccccc3oc2=O)cc1 was read as VACV Venus inh -23.7%, VACV mCherry inh -4.3%, MARV entry inh inconclusive, CHX counter 29.3*, Shiga inhibitor 32.5 and LASV entry inh 2.82µM*.
Screening CCOC(=O)Cc1csc(NC(=O)c2cccs2)n1 returned MARV entry inh 10.5%, CHX counter 23.9*, Shiga inhibitor 29.7 and LASV entry inh 3.0%.
Screening O=C(CNc1n[nH]c(=O)[nH]c1=O)N/N=C/C1CC=CCC1 (stereo not given) returned VACV Venus inh -3.4%, VACV mCherry inh inconclusive, MARV entry inh 9.2%, CHX counter 4.9, Shiga inhibitor 38.3 and LASV entry inh 2.1%.
Screening Cc1c2oc3c(C)ccc(C(=O)N[C@@H]4C(=O)N[C@H](C(C)C)C(=O)N5CCC[C@H]5C(=O)N(C)CC(=O)N(C)[C@@H](C(C)C)C(=O)O[C@@H]4C)c3nc-2c(C(=O)N[C@@H]2C(=O)N[C@H](C(C)C)C(=O)N3CCC[C@H]3C(=O)N(C)CC(=O)N(C)[C@@H](C(C)C)C(=O)O[C@@H]2C)c(N)c1=O returned CHX counter 0.8 and Shiga inhibitor -6.1.
O=C(NCCCNC(=O)c1ccc(-c2cc(Cl)ccc2Cl)o1)c1cnccn1 was read as CHX counter -0.9 and Shiga inhibitor -3.2.
`CCOc1ccccc1NC(=O)/C=C/c1ccc(S(=O)(=O)N2CCOCC2)cc1` gave VACV Venus inh -17.0%, VACV mCherry inh -13.9%, MARV entry inh -7.4% and LASV entry inh inconclusive.
CN(C)C(=O)COC(=O)c1ccccc1OCC(=O)Nc1ccc(Br)cc1 was read as VACV Venus inh -4.2% and VACV mCherry inh -7.0%.
O=C(Nc1cc(-c2nc3ccccc3o2)ccc1Cl)c1ccc(N2CCCCC2)c([N+](=O)[O-])c1 was read as VACV Venus inh -0.2%, VACV mCherry inh -1.6%, MARV entry inh inconclusive and LASV entry inh 0.2%[46.1 µM].
Cn1c(=O)c2c(nc(CN3CCN(CCO)CC3)n2Cc2cccc3ccccc23)n(C)c1=O was read as MARV entry inh 11.6µM*, CHX counter -1.1, Shiga inhibitor 16.3 and LASV entry inh -18.7%.
CCN(CC)N=Nc1[nH]nc2nc(C)cc(C)c12 was read as VACV Venus inh -15.3%, VACV mCherry inh inactive, MARV entry inh 10.5%, CHX counter 24.7, Shiga inhibitor 3.9 and LASV entry inh -11.8%.
COc1cc(CN(C)Cc2cc(=O)oc3cc(C)c(Cl)cc23)ccc1OC(F)F was read as VACV Venus inh 1.5%, VACV mCherry inh inactive, MARV entry inh inconclusive, CHX counter 21.6, Shiga inhibitor 50.0* and LASV entry inh inconclusive.
For Nc1cccc(CCc2ccncc2)c1 the results were VACV Venus inh -1.7%, VACV mCherry inh -1.5%, MARV entry inh 5.8%[46.1 µM], CHX counter 0.2, Shiga inhibitor -3.2 and LASV entry inh 13.0%[46.1 µM].
`CCCc1cc(C(=O)NCc2cccs2)no1` gave VACV Venus inh 6.4%, VACV mCherry inh 12.8%, MARV entry inh -2.3%, CHX counter 35.5* and Shiga inhibitor 60.7.
For CCOC(=O)C1CCCN(C(=O)c2ccccc2OC(F)(F)F)CC1 (stereo not given) the results were VACV Venus inh -11.0% and VACV mCherry inh 27.9%.
O=C(O)c1ccc(Nc2cnc3ccccc3n2)cc1 was read as MARV entry inh 1.3%, CHX counter 38.1*, Shiga inhibitor 63.3 and LASV entry inh 3.7%.
Cc1ccccc1C1CCCN(C(=O)c2cc(COc3c(F)cccc3F)on2)C1 (stereo not given) was read as CHX counter 2.2 and Shiga inhibitor 4.9.
For CC(=O)c1sc(NC(=O)c2ccc(C(C)(C)C)cc2)nc1C the results were VACV Venus inh 6.6%, VACV mCherry inh 6.6%, MARV entry inh inconclusive, CHX counter 67.2*, Shiga inhibitor 158.2* and LASV entry inh inconclusive.
For CN(c1ccccc1)c1nc(N)c([N+](=O)[O-])c(N2CCCCCC2)n1 the results were VACV Venus inh 10.1%[7.34 µM], VACV mCherry inh inactive[7.34 µM], MARV entry inh inconclusive, CHX counter 21.4*, Shiga inhibitor 56.4* and LASV entry inh 5.1%.
`Cc1ccc(Cl)cc1N1CCN(C(=O)c2cc3c(-c4ccccc4F)nn(C)c3s2)CC1` gave VACV Venus inh 1.7%, VACV mCherry inh -3.1%, MARV entry inh -4.7%[46.1 µM] and LASV entry inh -25.5%[46.1 µM].
COc1ccc(NC(=O)c2oc3ccccc3c2NC(=O)COc2ccc(F)cc2)c(OC)c1 was read as VACV Venus inh 8.1%, VACV mCherry inh 7.0%, MARV entry inh 0.3%[46.1 µM] and LASV entry inh -6.4%[46.1 µM].
For CCC(c1nnnn1CS(=O)(=O)c1ccc(C)cc1)N1CCN(c2nc3ccccc3s2)CC1 (stereo not given) the results were VACV Venus inh -19.5%, VACV mCherry inh inactive, MARV entry inh 8.2µM*, CHX counter 16.3, Shiga inhibitor 24.2 and LASV entry inh inconclusive.
Screening COC(=O)c1ccc(COc2ccc(C=O)cc2OC)o1 returned VACV Venus inh -0.7%, VACV mCherry inh 4.8%, MARV entry inh 1.6%[46.1 µM], CHX counter 11.0, Shiga inhibitor 4.1 and LASV entry inh 29.6%.
`Cc1ccc(OCCCN2CCOCC2)cc1` gave VACV Venus inh -17.5%, VACV mCherry inh inactive, MARV entry inh 0.0%[46.1 µM], CHX counter 20.1*, Shiga inhibitor 19.5* and LASV entry inh 23.0%[46.1 µM].
For CN(C(=O)c1cccc(NC(=O)Cc2ccc(NC(=O)C3CCCN(C(=O)CCc4ccccc4)C3)cc2)c1)C1CCCCC1 (stereo not given) the results were VACV Venus inh inconclusive and VACV mCherry inh 12.6µM*.
